# Laboratory results as given in PubChem BioAssay (EPA / NIEHS).
# Records with an inconclusive call do not appear. Calls of active or inactive are those of the source. How the source made its calls, unless noted: active means hit-call score of the fitted dose curve at least 0.9, where 1 is the maximum; inconclusive means response in the unintended direction; inactive means score below 0.9.
# How the values were obtained:
# [1] = read-out: kallikrein-3 (KLK3), KLK3 (gene 354); experiment: LTEA_HepaRG_KLK3: Life Technologies and Expression Analysis (LTEA) Assay for kallikrein-3 (KLK3) using HepaRG (AID 2283652; active means hit-call score of the fitted dose curve at least 0.9, where 1 is the maximum; inactive means score below 0.9); conditions: mRNA level, 48 h; actives raise or lower the signal
# Procedure, shortened: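 Differentiated human HepaRG cells in serum-free induction medium exposed 48 h in duplicate, eight-point half-log series from 100 uM in 0.5% DMSO. KLK3 mRNA by qRT-PCR, normalised to ACTB, GAPDH, POLR2A; bidirectional fit versus DMSO.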
# [2] = read-out: solute carrier (SLC22A6), SLC22A6 (gene 9356); experiment: LTEA_HepaRG_SLC22A6: Life Technologies and Expression Analysis (LTEA) Assay for solute carrier (SLC22A6) using HepaRG (AID 2283653; active means hit-call score of the fitted dose curve at least 0.9, where 1 is the maximum; inactive means score below 0.9); conditions: mRNA level, 48 h; actives raise or lower the signal
# Experimental: (§1) LTEA_HepaRG is a cell based, multiplexed-readout assay that uses HepaRG, a human liver cell line, with measurements taken at 48 hours after chemical dosing on a 96-well plate.LTEA_HepaRG_SLC22A6 is one of 102 assay component(s) measured in the LTEA HepaRG cell culture assay. It is a marker of NR mediated transport.Data from the assay component LTEA_HepaRG_SLC22A6 was analyzed into 1 endpoint. This assay endpoint, LTEA_HepaRG_SLC22A6, was analyzed with bidirectional fitting relative to DMSO as the negative control and baseline of activity. Using a type of inducible reporter, measures of mRNA induction for gain or loss-of-signal activity can be used to understand regulation of transcription factor activity. To generalize the intended target to other relatable targets, this assay endpoint is annotated to the transporter intended target family, where the subfamily is organic anion transporter.
# (§2) A total of 1060 chemcials from the ToxCast library were tested in eight-point concentration-response experiments. Cell culture and cytotoxicity assays were conducted at Thermo Fisher Scientific's Custom Services facility (Madison, WI). […] Fluidigm's 96.96 Dynamic ArrayTM (Fluidigm, Amsterdam, the Netherlands) technology was used for gene expression analyses by quantitative reverse transcription polymerase chain reaction (qRT-PCR, performed by Quintiles/Expression Analysis, Durham, NC)89. […]
# [3] = read-out: solute carrier (SLC10A1), SLC10A1 (gene 6554); experiment: LTEA_HepaRG_SLC10A1: Life Technologies and Expression Analysis (LTEA) Assay for solute carrier (SLC10A1) using HepaRG (AID 2283657; active means hit-call score of the fitted dose curve at least 0.9, where 1 is the maximum; inactive means score below 0.9); conditions: mRNA level, 48 h; actives raise or lower the signal
# Experimental: as §1, with “plate.LTEA_HepaRG_SLC10A1” for “plate.LTEA_HepaRG_SLC22A6”, “LTEA_HepaRG_SLC10A1” for “LTEA_HepaRG_SLC22A6”, “LTEA_HepaRG_SLC10A1,” for “LTEA_HepaRG_SLC22A6,”, “sodium/bile acid cotransporter.” for “organic anion transporter.”
# as §2
# [4] = read-out: matrix metalloproteinase-1 (MMP1), MMP1 (gene 4312); experiment: LTEA_HepaRG_MMP1: Life Technologies and Expression Analysis (LTEA) Assay for matrix metalloproteinase-1 (MMP1) using HepaRG (AID 2283658; active means hit-call score of the fitted dose curve at least 0.9, where 1 is the maximum; inactive means score below 0.9); conditions: mRNA level, 48 h; actives raise or lower the signal
# Procedure, shortened: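 In this screen, human liver HepaRG cultures receive each chemical in duplicate for 48 h (top 100 uM, 0.5% DMSO). MMP1 expression is then quantified by TaqMan qRT-PCR with ACTB/GAPDH/POLR2A normalization.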
# [5] = Tanguay_ZF_120hpf_CFIN_legacy: (Legacy) Oregon State University Tanguay Lab 120 Hour Post-fertilization zebrafish Assay for Caudal Fin Malformation (AID 2283649)
# Procedure, shortened: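 Single dechorionated 5D wild-type embryos are dosed at 6 hpf (final DMSO 0.64%) and held statically at 28C. Caudal fin malformation is recorded as present or absent at 120 hpf under brightfield, excluding dead embryos.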
# [6] = Tanguay_ZF_120hpf_PIG_legacy: (Legacy) Oregon State University Tanguay Lab 120 Hour Post-fertilization zebrafish Assay for Pigmentation Malformation (AID 2283650)
# Procedure, shortened: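 Tropical 5D wild-type zebrafish embryos, dechorionated with pronase at 4 hpf, were exposed singly from 6 hpf to 120 hpf statically at 28C in sealed, dark plates with 0.64% DMSO; pigmentation scored present/absent by brightfield microscopy, fitted against DMSO.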
# [7] = Tanguay_ZF_120hpf_SWIM_legacy: (Legacy) Oregon State University Tanguay Lab 120 Hour Post-fertilization zebrafish Assay for Swim Bladder Malformation (AID 2283654);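 further: swim bladder malformation in each larva scored yes or no under brightfield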
# Procedure, shortened: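 Dechorionated Tropical 5D wild-type embryos, placed singly from 6 hpf, were statically exposed at 28C to 120 hpf with 0.64% DMSO final; swim bladder malformation was scored present/absent by brightfield microscopy, gain of signal relative to DMSO controls.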
# [8] = Tanguay_ZF_120hpf_CIRC_legacy: (Legacy) Oregon State University Tanguay Lab 120 Hour Post-fertilization zebrafish Assay for Circulatory Malformation (AID 2283651)
# Procedure, shortened: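 Dechorionated wild-type 5D zebrafish embryos, one per well, statically exposed from 6 to 120 hpf at 28C with 0.64% DMSO; circulatory malformation scored present/absent by brightfield microscopy at 120 hpf, dead embryos excluded.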
# [9] = Tanguay_ZF_120hpf_NC_legacy: (Legacy) Oregon State University Tanguay Lab 120 Hour Post-fertilization zebrafish Assay for Notochord and Tail Malformation (AID 2283656)
# Procedure, shortened: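 Dechorionated Tropical 5D wild-type zebrafish embryos, one per well from 6 hpf, statically exposed to 120 hpf at 28C in 0.64% DMSO final. Notochord distortion scored present/absent by brightfield; dead embryos excluded.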
# [10] = test system: Thyroperoxidase (TPO), gene 54314; experiment: CCTE_Simmons_AUR_rTPO: CCTE's Amplex UltraRed Assay for Thyroperoxidase (TPO) Inhibition, Simmons Lab (AID 2283662);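 on AC50: potency for loss of signal meaning inhibition of peroxidase activity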
# Procedure, shortened: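 Endpoint is decreased Amplex UltraRed fluorescence after a 30-min, 37C reaction of rat thyroid microsomes with 300 uM H2O2. Eight test concentrations (5 nM–87.5 uM final) in 0.5% DMSO, three biological replicates each.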
smiles,measurement,setting,value
CC(C)(C)OOC(C)(C)C,outcome,[1],inactive
same,outcome,[2],inactive
same,outcome,[3],inactive
same,outcome,[4],inactive
ClC1=C(Cl)C2(Cl)C3C(Cl)C(Cl)CC3C1(Cl)C2(Cl)Cl (configuration not stated),outcome,[5],inactive
same,outcome,[6],inactive
same,outcome,[7],inactive
CCC(C)(C)c1ccc(O)cc1,AC50,[5],48.8 µM (active)
same,AC50,[6],47.4 µM (active)
same,outcome,[8],inactive
same,AC50,[7],47.2 µM (active)
same,AC50,[9],47.9 µM (active)
same,AC50,[10],4.91 µM (active)
O=[N+]([O-])c1ccccc1,outcome,[5],inactive
same,outcome,[8],inactive
same,outcome,[7],inactive
CCOP(=S)(Oc1ccc([N+](=O)[O-])cc1)c1ccccc1 (configuration not stated),outcome,[5],inactive
same,outcome,[8],inactive
same,outcome,[7],inactive
same,outcome,[9],inactive
same,AC50,[10],10.2 µM (active)
O=S(=O)(c1ccc(O)cc1)c1ccc(O)cc1,AC50,[10],32 µM (active)
O=S1(=O)OCC2C(CO1)C1(Cl)C(Cl)=C(Cl)C2(Cl)C1(Cl)Cl (configuration not stated),AC50,[10],2.41 µM (active)
Cc1ccc(N)cc1N,outcome,[6],inactive
same,outcome,[8],inactive
same,outcome,[7],inactive
same,outcome,[9],inactive
same,AC50,[10],9.92 µM (active)
CC(C)(C)c1ccc(O)cc1,outcome,[5],inactive
same,AC50,[6],25.2 µM (active)
same,outcome,[8],inactive
same,outcome,[7],inactive
same,outcome,[9],inactive
same,AC50,[10],2.73 µM (active)
O=c1ssc(Cl)c1Cl,AC50,[10],24.5 µM (active)
Nc1ccc(Cl)cc1,outcome,[5],inactive
same,outcome,[6],inactive
same,outcome,[8],inactive
same,outcome,[7],inactive
same,outcome,[9],inactive
same,AC50,[10],0.315 µM (active)
CCCCc1ccc(O)cc1,AC50,[10],0.51 µM (active)
CN(C)C(=O)Cl,outcome,[5],inactive
same,outcome,[6],inactive
same,outcome,[8],inactive
same,outcome,[9],inactive
CCCN(CCC)c1c([N+](=O)[O-])cc(C(C)C)cc1[N+](=O)[O-],outcome,[5],inactive
same,outcome,[7],inactive
same,outcome,[9],inactive
CCCCCCCc1ccc(O)cc1,outcome,[6],inactive
same,outcome,[8],inactive
same,outcome,[7],inactive
same,outcome,[9],inactive
same,AC50,[10],10.2 µM (active)
Cc1cccc(N)c1,outcome,[5],inactive
same,outcome,[6],inactive
same,outcome,[8],inactive
same,outcome,[7],inactive
same,outcome,[9],inactive
same,AC50,[10],0.268 µM (active)
CCCCN(CCCC)N=O,outcome,[5],inactive
same,outcome,[7],inactive
O=P(Oc1ccccc1)(Oc1ccccc1)Oc1ccccc1,outcome,[5],inactive
same,outcome,[6],inactive
same,outcome,[7],inactive
same,outcome,[9],inactive
CCCCN(CC)C(=O)SCCC,AC50,[10],6.35 µM (active)
O=[N+]([O-])c1ccc(Cl)c(Cl)c1,outcome,[5],inactive
same,outcome,[6],inactive
same,outcome,[8],inactive
same,outcome,[9],inactive
c1nc[nH]n1,outcome,[5],inactive
same,outcome,[6],inactive
same,outcome,[8],inactive
same,outcome,[9],inactive
CCC1(c2ccccc2)C(=O)N=C(O)NC1=O (configuration not stated),outcome,[5],inactive
same,outcome,[6],inactive
same,outcome,[8],inactive
same,outcome,[7],inactive
same,outcome,[9],inactive
same,outcome,[10],inactive
Cc1ccc([N+](=O)[O-])cc1C,outcome,[6],inactive
same,outcome,[8],inactive
same,outcome,[9],inactive
CCN(CC)c1ccccc1,outcome,[5],inactive
same,outcome,[8],inactive
same,outcome,[7],inactive
same,outcome,[9],inactive
CCOS(=O)(=O)OCC,outcome,[5],inactive
same,outcome,[8],inactive
same,outcome,[7],inactive
same,outcome,[9],inactive
